# Experimental data reported in the supplement of paper PMC4466140.
# Legend:
# Assay in all cases: SPOT peptide array binding signal intensity (averaged, normalized) (arbitrary units (background-subtracted, floor 0; scale differs between SH3 domains)); higher = stronger binding of the SH3 domain to the peptide
# [1] = target: ScBbc1
# Outline: (§1)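 To measure binding, SH3 domains from four yeast species were fused to GST, expressed in E. coli BL21(DE3) and purified on glutathione Sepharose. Each domain was incubated at 10 μg/ml overnight at 4°C on cellulose membranes with synthetic 15-mer peptides whose cysteines were replaced by serines. Anti-GST antibody, an HRP anti-mouse secondary and luminol were used for detection, and images were quantified with Genespotter. Reported binding signal is normalized, background-subtracted spot intensity averaged over replicates, in arbitrary units that differ between domains.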
# [2] = target: ScBem1-D1
# Outline: as §1
# [3] = target: ScBzz1-D1
# Outline: as §1
# [4] = target: ScBzz1-D2
# Outline: as §1
# [5] = target: ScCyk3
# Outline: as §1
# [6] = target: ScFus1
# Outline: as §1
# [7] = target: ScHof1
# Outline: as §1
# [8] = target: ScHse1
# Outline: as §1
# [9] = target: ScLsb1
# Outline: as §1
# [10] = target: ScLsb2
# Outline: as §1
# [11] = target: ScLsb3
# Outline: as §1
# [12] = target: ScLsb4
# Outline: as §1
# [13] = target: ScMyo3
# Outline: as §1
# [14] = target: ScMyo5
# Outline: as §1
# [15] = target: ScNbp2
# Outline: as §1
# [16] = target: ScPex13
# Outline: as §1
# [17] = target: ScRvs167
# Outline: as §1
# [18] = target: ScSho1
# Outline: as §1
# [19] = target: ScSla1-D1-D2
# Outline: as §1
# [20] = target: ScSla1-D3
# Outline: as §1
# [21] = target: SpAbp1-D1
# Outline: as §1
# [22] = target: SpBbc1
# Outline: as §1
# [23] = target: SpBzz1-D1
# Outline: as §1
# [24] = target: SpBzz1-D2
# Outline: as §1
# [25] = target: SpCyk3
# Outline: as §1
# [26] = target: SpHof1
# Outline: as §1
# [27] = target: SpHof1-2
# Outline: as §1
# [28] = target: SpHof1-3
# Outline: as §1
# [29] = target: SpHse1
# Outline: as §1
# [30] = target: SpLsb1
# Outline: as §1
# [31] = target: SpLsb4
# Outline: as §1
# [32] = target: SpMyo1
# Outline: as §1
# [33] = target: SpNbp2
# Outline: as §1
# [34] = target: SpPex13
# Outline: as §1
# [35] = target: SpRvs167
# Outline: as §1
# [36] = target: SpSla1-D1-D2
# Outline: as §1
# [37] = target: SpSla1-D3
# Outline: as §1
binder,measurement,setting,value
LPPPPPPPPPPPLPQ,SPOT peptide array binding signal intensity,[1],2.5
same,SPOT peptide array binding signal intensity,[2],≤ 0
same,SPOT peptide array binding signal intensity,[3],16
same,SPOT peptide array binding signal intensity,[4],2
same,SPOT peptide array binding signal intensity,[5],0.5
same,SPOT peptide array binding signal intensity,[6],≤ 0
same,SPOT peptide array binding signal intensity,[7],9.25
same,SPOT peptide array binding signal intensity,[8],23
same,SPOT peptide array binding signal intensity,[9],0.5
same,SPOT peptide array binding signal intensity,[10],≤ 0
same,SPOT peptide array binding signal intensity,[11],54
same,SPOT peptide array binding signal intensity,[12],1.5
same,SPOT peptide array binding signal intensity,[13],1930
same,SPOT peptide array binding signal intensity,[14],933
same,SPOT peptide array binding signal intensity,[15],16
same,SPOT peptide array binding signal intensity,[16],41.8
same,SPOT peptide array binding signal intensity,[17],≤ 0
same,SPOT peptide array binding signal intensity,[18],≤ 0
same,SPOT peptide array binding signal intensity,[19],16.5
same,SPOT peptide array binding signal intensity,[20],≤ 0
same,SPOT peptide array binding signal intensity,[21],3
same,SPOT peptide array binding signal intensity,[22],0.5
same,SPOT peptide array binding signal intensity,[23],4870
same,SPOT peptide array binding signal intensity,[24],7.5
same,SPOT peptide array binding signal intensity,[25],≤ 0
same,SPOT peptide array binding signal intensity,[26],≤ 0
same,SPOT peptide array binding signal intensity,[27],≤ 0
same,SPOT peptide array binding signal intensity,[28],0.5
same,SPOT peptide array binding signal intensity,[29],2.25
same,SPOT peptide array binding signal intensity,[30],≤ 0
same,SPOT peptide array binding signal intensity,[31],≤ 0
same,SPOT peptide array binding signal intensity,[32],1520
same,SPOT peptide array binding signal intensity,[33],2
same,SPOT peptide array binding signal intensity,[34],≤ 0
same,SPOT peptide array binding signal intensity,[35],5.33
same,SPOT peptide array binding signal intensity,[36],3
same,SPOT peptide array binding signal intensity,[37],≤ 0
